# The full ranking holds about 8,300 sequences; the median of “log2 fold change of degron read counts, EGFP-low vs EGFP+ sorted cells (limma voom), compound-induced degradation” is about -1.1, and the highest 2% start at about 3.2. The full list was thinned out, with the highest values kept by preference.
# T1: CRBN, Q96SW2
# T1 chain: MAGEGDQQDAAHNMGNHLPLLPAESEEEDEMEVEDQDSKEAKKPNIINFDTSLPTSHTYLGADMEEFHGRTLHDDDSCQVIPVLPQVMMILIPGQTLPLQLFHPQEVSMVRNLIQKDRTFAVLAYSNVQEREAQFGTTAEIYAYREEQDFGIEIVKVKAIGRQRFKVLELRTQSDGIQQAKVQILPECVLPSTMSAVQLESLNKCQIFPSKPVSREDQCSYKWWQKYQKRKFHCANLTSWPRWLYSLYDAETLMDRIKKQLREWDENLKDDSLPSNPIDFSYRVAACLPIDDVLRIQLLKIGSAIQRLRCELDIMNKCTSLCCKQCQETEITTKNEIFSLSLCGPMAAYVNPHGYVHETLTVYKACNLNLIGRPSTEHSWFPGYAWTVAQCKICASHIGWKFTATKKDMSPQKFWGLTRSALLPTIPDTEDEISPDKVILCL
# Biological target: T1, CRBN, Q96SW2
# Assay: log2 fold change of degron read counts, EGFP-low vs EGFP+ sorted cells (limma voom), compound-induced degradation; higher = more compound-induced degradation of the degron-EGFP fusion; degrons are variants of IKZF1/3 zinc finger 2; compound dose not given here
# Conditions: Jurkat, 18 h
# Protocol: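 Pooled library of 8380 IKZF3 ZF2 degron mutants (positions 146-167 varied within the IKZF3 130-189 degron; only the varied core is printed, flanks not printed) fused to EGFP with IRES-mCherry, lentivirally expressed in Jurkat cells. mCherry+ cells were treated with one IMiD compound for 18 h (dose not stated) and FACS-sorted into EGFP-low and EGFP+ populations. Degron sequences were counted by NGS, and log2FC (EGFP-low vs EGFP+) was estimated by limma voom over 3 biological replicates.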
# [1] = compound: compound 19 (5-tert-butyl-thalidomide)
# [2] = compound: compound 22 (5-morpholino-thalidomide)
# [3] = compound: compound 33 (diphenyl IMiD analogue)
# 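Also: pooled lentiviral library of zinc finger degron-EGFP fusions in mCherry-positive Jurkat cells, FACS-sorted after compound exposure, with degron abundance counted by next-generation sequencing.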
Sequence,log2 fold change of degron read counts [1],log2 fold change of degron read counts [2],log2 fold change of degron read counts [3],log2 fold change of degron read counts (compound: thalidomide)
"FVCEICGHPFTQKGNLLRHIKL [46F_47V_49E_50I_52G_53H_54P_55F_67L_, Q9UKT9]",-1.95,-1.66,-1.45,-0.105
"FLCEICGACFTQKGNLLRHIKL [46F_47L_49E_50I_52G_53A_54C_55F_67L_, Q9UKT9]",1.19,-0.209,1.6,1.57
"FHCEICGACFTQKGNLLRHIKL [46F_47H_49E_50I_52G_53A_54C_55F_67L_, Q9UKT9]",2.97,2.54,1.42,0.134
"FACEICGACFTQKGNLLRHIKL [46F_47A_49E_50I_52G_53A_54C_55F_67L_, Q9UKT9]",3.71,2.6,1.54,0.745
"FFCEICGACFTQKGNLLRHIKL [46F_47F_49E_50I_52G_53A_54C_55F_67L_, Q9UKT9]",3.78,3.84,2.33,1.61
"FNCEICGACFTQKGNLLRHIKL [46F_47N_49E_50I_52G_53A_54C_55F_67L_, Q9UKT9]",2.72,0.812,0.513,0.0996
"FWCEICGACFTQKGNLLRHIKL [46F_47W_49E_50I_52G_53A_54C_55F_67L_, Q9UKT9]",3.85,3.79,2.77,1.16
"FICEICGACFTQKGNLLRHIKL [46F_47I_49E_50I_52G_53A_54C_55F_67L_, Q9UKT9]",-0.122,2.02,2.45,2.64
"FECNQCGHIFTQKGNLLRHIKL [46F_47E_49N_50Q_52G_53H_54I_55F_67L_, Q9UKT9]",-3.19,-3.02,-3.5,-3.26
"FVCEICGRMFTQKGNLLRHIKL [46F_47V_49E_50I_52G_53R_54M_55F_67L_, Q9UKT9]",-2.37,-1.56,-0.324,-0.297
"FHCEICGHNFTQKGNLLRHIKL [46F_47H_49E_50I_52G_53H_54N_55F_67L_, Q9UKT9]",-2.97,-3.92,-2.88,-3.29
"FECNICGAHFTQKGNLLRHIKL [46F_47E_49N_50I_52G_53A_54H_55F_67L_, Q9UKT9]",-1.95,-2.29,0.157,0.612
"FHCEICGAQFTQKGNLLRHIKL [46F_47H_49E_50I_52G_53A_54Q_55F_67L_, Q9UKT9]",2.66,2.64,2,0.968
"FTCEICGAQFTQKGNLLRHIKL [46F_47T_49E_50I_52G_53A_54Q_55F_67L_, Q9UKT9]",0.557,1.85,2.25,2.92
"FYCEICGAQFTQKGNLLRHIKL [46F_47Y_49E_50I_52G_53A_54Q_55F_67L_, Q9UKT9]",3.6,3.55,3.13,2.12
"FICEICGAQFTQKGNLLRHIKL [46F_47I_49E_50I_52G_53A_54Q_55F_67L_, Q9UKT9]",0.506,2.86,3.06,3.16
"FWCEICGAQFTQKGNLLRHIKL [46F_47W_49E_50I_52G_53A_54Q_55F_67L_, Q9UKT9]",3.54,3.93,2.7,2.04
"FLCEICGAQFTQKGNLLRHIKL [46F_47L_49E_50I_52G_53A_54Q_55F_67L_, Q9UKT9]",1.29,-0.49,1.79,2.07
"FFCEICGAQFTQKGNLLRHIKL [46F_47F_49E_50I_52G_53A_54Q_55F_67L_, Q9UKT9]",3.67,3.67,2.56,1.93
"FQCEICGAQFTQKGNLLRHIKL [46F_47Q_49E_50I_52G_53A_54Q_55F_67L_, Q9UKT9]",0.962,2.24,2.41,3.56
"FDCEICGAQFTQKGNLLRHIKL [46F_47D_49E_50I_52G_53A_54Q_55F_67L_, Q9UKT9]",2.04,0.951,-0.0023,1.29
"FECEICGAQFTQKGNLLRHIKL [46F_47E_49E_50I_52G_53A_54Q_55F_67L_, Q9UKT9]",-0.353,-0.866,1.45,2.5
"FRCEICGAQFTQKGNLLRHIKL [46F_47R_49E_50I_52G_53A_54Q_55F_67L_, Q9UKT9]",0.162,0.149,1.38,1.94
"FMCEICGAQFTQKGNLLRHIKL [46F_47M_49E_50I_52G_53A_54Q_55F_67L_, Q9UKT9]",0.486,0.824,2.7,1.97

# Source: the supplement of paper PMC12645437, “Orthogonal IMiD-Degron Pairs Induce Selective Protein Degradation in Cells” (ACS Chemical Biology, 2025)
